# Data from PubChem BioAssay AID759 (NMMLSC, 2007).
# Screen size: about 190,000 compounds; about 270 (0.14%) were called active. Not shown: some 2% with an inconclusive outcome. The sample as a whole holds a higher share of actives than the screen did. Values without a mark were called inactive.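 Rule for the calls: active = GTP binding activity at least 20% away from the 100% baseline, either lowered as inhibitor or raised as activator; inconclusive = flagged as likely green fluorescent, judged across all proteins in the well; inactive = the rest.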
# Biological target: GTPase HRas (Homo sapiens) (UniProt P01112)
# Assay: modulators of GTP binding to HRas wildtype, primary screen, biochemical, bead-based flow cytometry, multiplex (AID 759);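 note: 0% = unlabeled GTP competition control and 100% = no-compound control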
# Conditions: GST-Ras wt beads, Bodipy-FL-GTP binding, at 10 µM, actives lie on both sides
# Sequence of GTPase HRas (Homo sapiens) (P01112 whole entry, looked up): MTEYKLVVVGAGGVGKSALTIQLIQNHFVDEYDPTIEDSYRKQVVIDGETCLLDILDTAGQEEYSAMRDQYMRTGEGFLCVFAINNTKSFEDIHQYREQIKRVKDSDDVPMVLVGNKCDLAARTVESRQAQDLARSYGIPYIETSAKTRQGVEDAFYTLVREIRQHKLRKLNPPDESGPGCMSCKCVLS
row,Structure (SMILES),GTP binding activity
1,CC1Cc2ccccc2N1C1=CC(=O)CC(C)(C)C1 (configuration not stated),99%
2,Nc1ccc(S(=O)(=O)Nc2nccc(/C=C/c3ccc(Br)s3)n2)cc1,91%
3,O=C(O)CC1S/C(=N\N=C/c2ccccc2O)N(c2ccc(O)cc2)C1=O (configuration not stated),97%
4,Cc1cc(/C=N/NC(N)=O)c(C)n1C1CCCCC1,100%
5,O=C1N/C(=N\N=C\c2ccco2)SC1Cc1ccc(F)cc1 (configuration not stated),97%
6,CCC(=O)OCCNc1nc(-c2ccccc2)nc2ccccc12,98%
7,COc1ncnc2sc3c(c12)CCCC3,103%
8,CN1CCN(C(=O)N2c3ccccc3CCc3ccccc32)CC1,102%
9,CCOCC(=O)Nc1ncc(S(=O)(=O)c2ccc([N+](=O)[O-])cc2)s1,91%
10,C=CCN1C2CCCC1CC(NC(=S)Nc1cccc(OC)c1)C2 (configuration not stated),99%
11,COc1cc(C(=O)Nc2cc(C(F)(F)F)ccc2-n2cncn2)cc(OC)c1OC,96%
12,COc1ccc(C(=O)NC(Cc2ccc(OC(=O)c3ccc(OC)cc3)cc2)C(=O)O)cc1 (configuration not stated),90%
13,O=C(COC(=O)c1cnccn1)Nc1cccc2ccccc12,96%
14,O=C(N/N=C/c1ccc([N+](=O)[O-])o1)c1cccc(S(=O)(=O)N2CCOCC2)c1,96%
15,Cc1ccc(CSc2nc3[nH]ncc3c(=O)[nH]2)cc1,78% (active)
16,Cc1cccc(C(=O)Nc2ccc3c(c2)C(=O)N(CC(C)C)C3=O)c1,96%
17,CSc1ccc(/C=N\NC(=O)CC(=O)NC(C)C)cc1,94%
18,COc1c(F)c(F)c(C(=O)O)c(Nc2ccccc2C)c1F,98%
19,CCc1ccc(CN(C)Cc2nc(Cc3ccccc3)no2)nc1,98%
20,CCOC(=O)c1sc(NC(=O)c2cc(S(=O)(=O)N3CCOCC3)ccc2C)nc1C,100%
21,S=C(Cc1ccc(Cl)cc1)N1CCOCC1,94%
22,CCC(C)NC(=O)Cn1nc(C(F)(F)F)c2c1CCC2 (configuration not stated),100%
23,COc1ccc(Cc2nnc(NC(=O)c3cc(OC)c(OC)c(OC)c3)s2)cc1OC,94%

row,Structure (SMILES),GTP binding activity
1,COc1ccc(S(=O)(=O)N2CCOCC2)cc1C(=O)Nc1nc2ccccc2s1,75% (active)
2,O=C(O)/C=C/c1cn(-c2ccccc2)nc1-c1cccs1,92%
3,O=C(Nc1ccccc1F)c1ccccc1-c1ccc(C(F)(F)F)cc1,104%
4,CSc1ncccc1C(=O)NC1CCCCCC1,98%
5,CCOC(=O)C1CCCN(C(=O)/C=C/c2ccc(OC)cc2)C1 (configuration not stated),91%
6,CC(C)(C)C(=O)N(Cc1ccccc1)c1ccccn1,95%
7,Cc1nn(C)c(C)c1CN(C(=O)CCc1nnc(Cc2c[nH]c3ccccc23)o1)C(C)C,95%
8,Cc1ccccc1C(=O)Nc1ccc(N2CCCCCC2)cc1,96%
9,CCCN(CC(=O)Nc1ccc(C(N)=O)cc1)CC(=O)Nc1ccccc1C,96%
10,COc1cccc(NCCC(=O)c2cccc([N+](=O)[O-])c2)c1,97%
11,Cc1cc(OC(=O)c2ccccc2Cl)ccc1N1C(=O)CCC1=O,97%
12,Cc1ccc(Nc2c(F)c(F)c(F)c(F)c2C(=O)O)c(C)c1,124% [activator] (active)
13,Cc1cc(C)cc(NC(=O)N2CCCCCCC2)c1,100%
14,COc1cc(/C=C2/C(=O)ON=C2C)ccc1OCc1cccc(F)c1,91%
15,Cc1c(Cc2ccccc2)c(=O)oc2cc(OCC(N)=O)ccc12,93%
16,CCC(=O)/C(=C(/O)c1ccccc1)c1nc2ccccc2[nH]1,98%
17,O=C(NCc1ccncc1)C(=O)NCc1ccco1,97%
18,COc1cc(C(=O)N[C@@H](C)C(=O)NCc2ccco2)cc(OC)c1OC,98%
19,Cn1c(-c2ccc(F)cc2)cnc1SCC(=O)NNC(=O)Cc1ccccc1,99%
20,O=C(COC(=O)c1cnc(Cl)c(Cl)c1)NCc1ccco1,97%
21,CCOc1ccc(NS(=O)(=O)c2cc(C)c(C)cc2C)cc1,98%
22,CCc1ccc(CN2C(=O)c3ccccc3C2C(=O)NCC2CCCO2)cc1 (configuration not stated),96%
23,CCOC(=O)C1(CCOC)CCN(Cc2ccc(C(=O)OC)cc2)CC1,98%

row,Structure (SMILES),GTP binding activity
1,C=CCOC(=O)C1=C(C)N=C2SCCC(=O)N2C1/C=C/c1ccccc1OC (configuration not stated),99%
2,O=C(C1CCN(S(=O)(=O)c2ccc(Br)s2)CC1)N1CCN(C2CCCCC2)CC1,95%
3,O=C(c1ccncc1)c1ccc([N+](=O)[O-])cc1,94%
4,CN(C)c1ccc(NC(=O)CSc2n[nH]c(-c3ccco3)n2)cc1,94%
5,O=C(Nc1cccc(Cl)c1)c1cc([N+](=O)[O-])ccc1N1CCN(CCO)CC1,97%
6,O=C(Nc1ccc(N2CCN(C(=O)C3CC3)CC2)cc1)c1cccs1,95%
7,CC(=O)Nc1ccc(NC(=O)COc2ccc(S(=O)(=O)NC(C)c3ccccc3)cc2)cc1 (configuration not stated),114%
8,O=C(O)CCCCCNc1ncnc2ccc(Br)cc12,97%
9,CCCCn1nc(C(=O)Nc2ccc(S(=O)(=O)Nc3ncccn3)cc2)c2ccccc2c1=O,98%
10,Cc1noc(C)c1COc1cccc(C(=O)Nc2cccnc2)c1,97%
11,Oc1cccc2ccc(/C=C/c3ccc(Br)s3)nc12,100%
12,COc1ccc(N2CCN(CCCNC(=O)C3CCN(S(=O)(=O)N4CCOCC4)CC3)CC2)cc1,96%
13,COc1ccc(OCC(=O)NNC(=O)c2cccc(C)c2)cc1,97%
14,COc1cc(/C=N/Nc2ccc(C)cc2)cc(Br)c1O,96%
15,C=CCn1c(COc2ccc(F)cc2)nnc1SCC(=O)Nc1cccc(S(N)(=O)=O)c1,96%
16,O=C(O)c1ccc2c3c(cccc13)C(=O)N(OS(=O)(=O)c1ccccc1)C2=O,84%
17,Cc1cc2nc(C(F)(F)F)cc(-c3cccs3)n2n1,90%
18,CCOc1ccccc1/C=N/NC(=O)CNC(=O)COc1ccccc1,97%
19,C=CCN(CC=C)S(=O)(=O)c1ccc(C(=O)Nc2sc3c(c2C(N)=O)CCCCC3)cc1,103%
20,CSc1ncccc1C(=O)N1CCCC(CCC(=O)NCc2ccccc2F)C1 (configuration not stated),100%
21,C/C=N/NC(=O)CCCC(=O)N/N=C/C,103%
22,O=C(Nc1ccc(-c2ccc3nncn3n2)cc1)C1CCCCC1,99%
23,Cc1ccc(C(=O)O)cc1NC(=O)c1ccc(Cn2nc(C)c(Cl)c2C)o1,100%

row,Structure (SMILES),GTP binding activity
1,Cc1ccc(NC(=S)N(CCN(C)C)Cc2cccs2)cc1C,93%
2,CCOc1ccc(OCc2cccc(C(=O)N(CC)CC)c2)cc1,98%
3,O=S(=O)(Nc1ncccn1)c1ccc(NS(=O)(=O)c2cccc(Cl)c2Cl)cc1,96%
4,Cc1ccc(CN(Cc2cccnc2)C(=S)Nc2cccc(Cl)c2C)cc1,95%
5,Cc1sc2c(c1C)c(=O)n(-c1ccccc1)c(=O)n2CC(=O)NCC1CCCO1 (configuration not stated),98%
6,CN(CC(=O)NC1CCCC1)S(=O)(=O)c1cnc[nH]1,104%
7,CCc1nnc(NC(=O)CSc2nc(SC)ns2)s1,99%
8,CCc1ccc(Nc2nnc(SCC(=O)c3ccc4c(c3)NC(=O)CO4)s2)cc1,99%
9,CCOC(=O)c1cnc2c(c(C)nn2CC)c1Cl,96%
10,CN(C(=O)CSc1nncc2ccccc12)C1CCCCC1,96%
11,NC(=O)c1ccccc1NC(=O)c1ccccc1F,101%
12,O=S(=O)(NCc1ccccc1)c1ccc(S(=O)(=O)N2CCCC2)cc1,101%
13,CCSc1sc(CC)cc1C=O,97%
14,Cc1ccc(CC(=O)Nc2cccc(C#N)c2)cc1,98%
15,CSc1ncccc1C(=O)OCc1ccc(Br)cc1,96%
16,COc1ccc(C(=O)NC(=S)Nc2ccc(Cl)cn2)cc1OC,99%
17,O=C(Nc1ccc(Br)cn1)c1ccc([N+](=O)[O-])o1,98%
18,O=c1/c(=C/c2ccc(CNS(=O)(=O)c3ccccc3)o2)sc2n1CCN=2,78% (active)
19,O=C(CCN1C(=O)c2ccncc2C1=O)Nc1cc(F)ccc1F,92%
20,Cc1ccc(NC(=S)NC(=O)c2ccc(-c3ccccc3)cc2)c(C)c1,100%
21,COc1ccc(NC(=O)COC(=O)c2ccncc2)c(OC)c1,97%
22,CC(=O)c1sc(NC(=O)C2=NN(c3ccccc3)C(=O)CC2)nc1C,98%
23,CCOC(=O)c1ccc(N/C(=N/S(=O)(=O)c2ccccc2)c2ccccc2)cc1,97%

row,Structure (SMILES),GTP binding activity
1,CCOC(=O)c1c(-c2cccc(N)c2)cn2ccccc12,99%
2,O=C(CN1CCN(S(=O)(=O)/C=C/c2ccccc2)CC1)Nc1ccc(N2CCOCC2)cc1,99%
3,CC(=O)NC1C(OCc2ccccc2)OC(COC(C)=O)C(OC(C)=O)C1OC(C)=O (configuration not stated),102%
4,COC(=O)c1ccc(NC(=O)c2cc(Cl)ccc2OC)cc1,96%
5,Nc1ncnc(Nc2cccc(Cl)c2Cl)n1,97%
6,CC(CC(=O)O)CC(=O)NNC(=O)c1cccc(Br)c1 (configuration not stated),95%
7,CCOc1cc(NC(=S)NCc2ccco2)c(OCC)cc1NC(=O)c1ccco1,98%
8,CCC(CC)NC(=O)CSc1nnc(-c2c[nH]c3ccccc23)o1,92%
9,COC(=O)Cc1c(O)ccn(Cc2cccc(C(F)(F)F)c2)c1=O,96%
10,COCCCNC(=S)N1CCCC(c2nc3cc(C)c(C)cc3[nH]2)C1 (configuration not stated),95%
11,NC(=O)COc1ccc(C23CC4CC(CC(C4)C2)C3)cc1,95%
12,O=C(NCc1ccc(F)cc1)C(c1ccccc1)N(C(=O)c1csnn1)C1CC1 (configuration not stated),95%
13,O=C(CC1C(=O)NCCN1CC(c1ccccc1)c1ccccc1)NCCc1cn[nH]c1 (configuration not stated),99%
14,COc1ccccc1CC(NC(C)=O)C(=O)NC1CCN(C(=O)Nc2ccccc2Cl)CC1 (configuration not stated),101%
15,COC(=O)c1nc(NC(=O)c2ccc(F)cc2)n[nH]1,98%
16,O=C(/C=C\c1cn(-c2ccccc2)nc1-c1cccs1)N1CCOCC1,103%
17,CN(/C(=N/S(=O)(=O)c1cccs1)c1ccccc1)c1ccc(O)cc1,88%
18,Nn1c(SCC(=O)Nc2nccs2)nncc1=O,96%
19,COc1ccc(S(=O)(=O)Nc2cccnc2)c(Cl)c1Cl,93%
20,COc1ccc(/C=C(\C#N)C(=O)ONC2=NCCCCC2)cc1,97%
